# Results: PubChem BioAssay (NCATS)
# Records with an inconclusive call do not appear. A call without a number means that no potency is given here. Calls of active or inactive are those of the source. The call rests on the fitted dose curve; in most records, active means well fitted inhibition curve with a large enough effect; inconclusive means small, poorly fitted or top-dose-only effect; inactive means flat fitted curve, though single readings scatter.
# Target: Calcium and integrin-binding protein 1 (Homo sapiens) (UniProt Q99828)
# Sequence (Q99828 whole entry, looked up): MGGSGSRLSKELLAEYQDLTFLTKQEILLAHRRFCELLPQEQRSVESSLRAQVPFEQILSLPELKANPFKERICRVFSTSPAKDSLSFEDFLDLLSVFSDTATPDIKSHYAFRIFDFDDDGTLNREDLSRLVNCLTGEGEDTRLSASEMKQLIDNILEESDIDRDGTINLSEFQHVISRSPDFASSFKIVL
# Test: Primary qHTS for Identification of Calcium Integrin Binding Protein 1 (CIB1) Competitor (AID 1508620); further: top concentration of the series differs between compounds
# Conditions: CIB1-GST / FITC-alphaIIb peptide fluorescence polarization; series mostly up to 114 µM
# Summary of the method: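 Fluorescence polarization competition: GST-tagged CIB1 (1 uM final) preincubated with compound 15 min at room temperature, then FITC-labelled alphaIIb peptide (100 nM final) added. After 15 min at room temperature, polarization read at Ex 480/Em 540.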
SMILES,Potency,"activity change, negative = inhibition"
CC(=O)O[C@@H]1[C@@H](O)[C@H](O[C@@H]2[C@@H](O)[C@@H](O)[C@H](O[C@H]3[C@H](O[C@H]4[C@H](O[C@H]5CC[C@@]6(C)C(CC[C@]7(C)C6CC=C6[C@@H]8CC(C)(C)CC[C@]8(C(=O)O)CC[C@]67C)[C@]5(C)CO)O[C@H](CO)[C@@H](O)[C@@H]4O)OC[C@@H](O)[C@@H]3O)O[C@H]2C)OC[C@H]1O (some centres undefined),inactive,–
O=C(c1ccccn1)N(Cc1cccs1)C1(C(=O)NC2CCCCC2)CCCCC1,inactive,–
OC1C=C2C3CN(Cc4cc5c(cc43)OCO5)C2CC1O (centres undefined),inactive,–
O=c1[nH]cnc2c([C@@H]3N[C@H](CO)[C@@H](O)[C@H]3O)c[nH]c12,inactive,–
C=CCc1ccc(OC(C)Cc2ccc(OC)c(OC)c2)c(OC)c1 (centres undefined),inactive,–
CC(=O)O[C@@H]1C[C@@]2(C)C(CC[C@]3(C)C2CC=C2C4CC(C)(C)CC[C@]4(C(=O)O)CC[C@]23C)C(C)(C)[C@H]1O (some centres undefined),inactive,–
COc1ccccc1C(=O)Nc1cc2c(cc1N1CCCC1)n(C)c(=O)n2C,inactive,–
Nc1nc2c(nc(Br)n2[C@@H]2O[C@@H]3COP(=O)(O)O[C@H]3[C@H]2O)c(=O)[nH]1,inactive,–
C=C1C(=O)O[C@@H]2/C=C(\CO)CC/C=C(/C=O)C[C@H](O)[C@@H]12,inactive,–
CNC(C)C(=O)NC(C(=O)N1CCCC1C(=O)Nc1snnc1-c1ccccc1)C1CCCCC1 (centres undefined),inactive,–
COc1cc(O)cc(OC2OC(CO)C(O)C(O)C2O)c1 (centres undefined),inactive,–
C/C=C(/C)C(=O)O[C@H]1[C@H](OC(=O)/C(C)=C\C)[C@@]23C(CC1(C)C)[C@]1(CCC4[C@@]5(C)CC[C@H](O[C@@H]6O[C@H](C(=O)O)[C@@H](O)[C@H](O[C@@H]7O[C@H](CO)[C@H](O)[C@H](O)[C@H]7O[C@@H]7O[C@@H](C)[C@H](O)[C@@H](O)[C@H]7O[C@@H]7OC[C@@H](O)[C@H](O)[C@H]7O)[C@H]6O[C@@H]6O[C@H](CO)[C@H](O)[C@H](O)[C@H]6O)C(C)(C)C5CC[C@@]4(C)[C@]1(C)C[C@H]2O)O[C@H]3O (some centres undefined),–,-2.7% [at 12.4 µM] (inactive)
Cc1cc(F)ccc1[C@H]1C[C@@H](N2CCN3C(=O)CC[C@H]3C2)CCN1C(=O)N(C)[C@H](C)c1cc(C(F)(F)F)cc(C(F)(F)F)c1,inactive,–
Cn1cc(-c2ccc3c(c2)CCN3C(=O)Cc2cccc(C(F)(F)F)c2)c2c(N)ncnc21,inactive,–
CCc1cc(C(N)=O)ccc1-n1nc(C(C)C)c2c(-n3cnc(-c4cnn(C)c4)c3)ccnc21,inactive,–
CC(C)(C)[C@H](NC(=O)c1ccc(N)c(Cl)c1)C(=O)N1CCC[C@H]1C(=O)N[C@H](C#N)CC(=O)O,inactive,–
Cc1cc(-c2nc(-c3ccc(OC(F)(F)F)cc3)no2)nn1Cc1ccnc(N2CCN(C3CC3)CC2)c1,inactive,–
CCC(C)(OC(C)=O)C(=O)O[C@H]1[C@H](OC(C)=O)[C@]2(CO)[C@H](O)[C@H](O)[C@]3(C)C(=CCC4[C@@]5(C)CC[C@H](O[C@@H]6O[C@H](C(=O)O)[C@@H](O)[C@H](O[C@@H]7OC[C@H](O)[C@H](O[C@@H]8OC[C@H](O)[C@H](O)[C@H]8O)[C@H]7O)[C@H]6O[C@@H]6O[C@H](CO)[C@@H](O)[C@H](O)[C@H]6O)C(C)(C)C5CC[C@]43C)[C@@H]2CC1(C)C (some centres undefined),–,5.33% [at 12.4 µM] (inactive)
C[C@@H]1C[C@H]2O[C@@]3(O[C@@H]2C(C)(C)O)C(O)[C@@]2(C)C4CCC5C(C)(C)[C@@H](O[C@H]6OC[C@H](O)[C@@H](O)[C@@H]6O)CC[C@@]56C[C@@]46CC[C@]2(C)C13 (some centres undefined),inactive,–
C=C1C(=O)OC2CC(C)=C(C(C)CCCOC(C)=O)C(OC(=O)CC(C)CC)C12 (centres undefined),inactive,–

SMILES,Potency,"activity change, negative = inhibition"
COc1c2c(c(C)c3c1C(=O)OC3)O[C@@]1(C)C[C@@H](OC(C)=O)[C@]34O[C@](OC)(CC[C@]3(C)[C@H]1C2)OC4(C)C,inactive,–
CCN(Cc1ccccc1)C(=O)Cn1c(=O)n(C)c2cnc(-c3ccccc3)nc21,inactive,–
O=C(NC[C@H]1CN(c2ccc(N3CCOCC3=O)cc2)C(=O)O1)c1ccc(Cl)s1,inactive,–
C=C1C(=O)O[C@@H]2/C=C(/C)[C@@H](OC(C)=O)C/C=C(\C)C[C@@H](OC(=O)/C(=C/CO)CO)[C@@H]12,inactive,–
CC(=O)NC(C(=O)O[C@H]1CCC(C)(C)[C@@H]2CC=C3C(=O)OCC3(O)[C@@]12C)C(C)C (some centres undefined),inactive,–
CCCn1cc2c(nc(NC(=O)Nc3ccc(OC)cc3)n3nc(-c4ccco4)nc23)n1,inactive,–
CCCSc1nc(N[C@@H]2C[C@H]2c2ccc(F)c(F)c2)c2nnn([C@@H]3C[C@H](OCCO)[C@@H](O)[C@H]3O)c2n1,inactive,–
Cc1cc(C)c(S(=O)(=O)n2cc(C)cc2C)c(C)c1,inactive,–
COc1cc(C(C)C)c(Oc2cnc(N)nc2N)cc1I,inactive,–
COc1cc(N2CCC(O)CC2)ccc1Nc1nc(Nc2ccccc2S(=O)(=O)C(C)C)c2[nH]cnc2n1,inactive,–
C=C1CC[C@H]2C(=C)CC[C@H]3C(=C)C(=O)O[C@@H]3[C@@H]12,inactive,–
CCCCOC(=O)NS(=O)(=O)c1sc(CC(C)C)cc1-c1ccc(Cn2ccnc2)cc1,inactive,–
O=C1NC(=O)C(c2cnc3ccccn23)=C1c1cn2c3c(cc(F)cc13)CN(C(=O)N1CCCCC1)CC2,inactive,–
CCc1cccc(CC)c1-n1c(C=C(C)C)c(C(=O)N2CCNCC2)cc(-c2nc(-c3ccc(C(F)(F)F)cc3)cs2)c1=O,inactive,–
CC1(C)CC[C@]23CO[C@@]4(CCC5[C@@]6(C)CC[C@H](O[C@@H]7OC[C@H](O[C@@H]8O[C@H](CO)[C@@H](O)[C@H](O)[C@H]8O[C@@H]8OC[C@@H](O)[C@H](O)[C@H]8O)[C@H](O)[C@H]7O)[C@@](C)(CO)C6CC[C@@]5(C)[C@]4(C)CC2=O)[C@@H]3C1 (some centres undefined),inactive,–
COc1cc2ncnc(Nc3ccc(O)c(Br)c3)c2cc1OC,inactive,–
Cc1ccc(-c2ncc[nH]2)cc1NC(=O)c1ccc(OCc2ccccn2)cc1,inactive,–
Cn1nc(C(C)(C)C)cc1C(=O)N[C@@H](Cc1cccc(Cl)c1)C(=O)NCC#N,inactive,–
C#Cc1cccc(Nc2nc3cc(C(=O)O)ccc3c3cncnc23)c1,inactive,–
